Bioassay records from PubChem.
The full list was thinned out, with hits kept by preference.
Tgondii IFNg = inhibitors of Toxoplasma gondii growth with IFN-gamma | activity change, negative = inhibition, % (no concentration beside the values) | Toxoplasma gondii growth in IFN-gamma-treated host cells; active compounds read low | 69,000 compounds, 3.8% hits; in the data active = activity change below about -70%, passing the limit was not always enough;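 note: host cells are HeLa cells infected with Toxoplasma gondii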
Hits are given with their value; - = inactive; ! = not active in a repeat.

SMILES | Tgondii IFNg
Cc1sc(NC(=O)CSc2nc3cc4c(cc3cc2C#N)OCCO4)c(C#N)c1C | -
CN(Cc1sc(N(C)C)nc1Cl)Cc1cccc2ncccc12 | -
CC(C)C(=O)N1CCC2(CCCN(c3nncs3)C2)C1 (centres undefined) | -
CCCCCCCCCCCCCCCCOP(=O)(O)OCC[N+](C)(C)C | -
CCC(=O)N1CCC2(CC1)Nc1ccc(Cl)cc1-n1cccc12 | -
CC(C)OCCCNCc1ccc(F)cc1 | -
O=C(Nc1cccc(C(F)(F)F)c1)Nc1csc(Cc2ccsc2)n1 | -93.3
CNCCCC12CCC(c3ccccc31)c1ccccc12 | -79!
COc1cccc(NC(=O)Cn2ncc3c(N4CCN(c5ccccn5)CC4)ncnc32)c1 | -
Cc1ccc(CNc2nc(-c3nnc(-c4cccc(C)c4)o3)nc3ccccc23)cc1 | -
COc1cc(C(=O)N2CCc3c([nH]c4ccccc34)C2c2ccccc2)cc(OC)c1OC (centres undefined) | -
O=C1N(Cc2cccnc2)C(=O)C2(CCN(Cc3cc4ccccc4o3)CC2)N1CCc1ccccc1 | -86
COc1ccccc1CN(CCCn1ccnc1)Cc1ccc(F)c(F)c1 | -
CCOc1ccc(-c2nc(Cn3ccn4nc(-c5ccc(OC)cc5)cc4c3=O)c(C)o2)cc1OC | -
CCN1C(=O)CCc2cc(NS(=O)(=O)c3ccc4c(c3)OCCO4)ccc21 | -
CCOC[C@@H]1CCC2C(CCN2C(=O)c2ccc3c(c2)OCO3)O1 (some centres undefined) | -
COCCN1C(=O)CCc2cc(NS(=O)(=O)c3cc(OC)ccc3OC)ccc21 | -
CCCCOc1ccc(C(=O)NCCc2csc(-c3cccc(F)c3)n2)cc1 | -81
COc1ccc(S(=O)(=O)NCCc2sc(-c3ccc(OC)c(OC)c3)nc2C)cc1C | -
COc1ccc(C(=O)NCCc2sc(-c3ccc(Cl)cc3)nc2C)cc1 | -76
CCN1c2cc(C)ccc2-n2cccc2C12CCN(C(=O)Nc1ccc(C)c(F)c1)CC2 | -
Cc1cccc(OCC(=O)N2CCC3(CC2)Nc2ccc(Cl)cc2-n2cccc23)c1 | -107
CCOC(=O)c1nn(CCc2ccccc2)c2c1CN(C(=O)Cn1nc(C)cc1C)CC2 | -
Cc1nnn(C23CC4CC(CC(CC(=O)O)(C4)C2)C3)n1 | -
COc1ccc([C@@H]2N[C@H](c3cccnc3)Cc3cc(OC)c(OC)cc32)cc1OC | -
SMILES | Tgondii IFNg
COc1ccccc1-c1nc(Cn2nnc(-c3nc(-c4cccnc4)no3)c2C)c(C)o1 | -
CC1=NOC(C)(C(=O)Nc2ccc(Cl)c(C(=O)OC(C)C)c2)C1 (centres undefined) | -
CCn1cnc(NC(=O)N(C)Cc2cccc3ncccc23)n1 | -
Cc1cccc(C(=O)N2CC3CCC(C2)N3C(C)C)c1 | -
C[C@@H](NC(=O)C[C@H]1CC[C@@H]2[C@H](COc3ccc(NS(=O)(=O)c4ccc(Cl)cc4)cc3C(=O)N2C)O1)c1ccccc1 | -
CC(C)n1nccc1C(=O)NCCN1CCc2ccccc21 | -
CCn1ccnc1CN1CCCCCC1Cc1c(C(N)=O)sc2ccccc12 (centres undefined) | -
Cc1ccc2[nH]c(CCNC3CCN(Cc4ccco4)CC3)nc2c1C | -
Cc1ccc2[nH]c(=O)c(Cc3ccccc3)c(O)c2c1 | -
C=CCOCc1cncc2c1CCN(C(=O)c1ccncc1)C2 | -
CN(CCC(O)c1ccccc1)c1ccc(-c2nccn2C)nn1 (centres undefined) | -
O=C1CC(c2n[nH]c(=O)n2CCc2ccc(F)cc2)CN1Cc1ccccc1 (centres undefined) | -
CCCCC(=O)Nc1ccc(-c2nc(-c3ccccc3)co2)cc1 | -
Cc1ccc(-c2coc(-c3ccc(NC(=O)Nc4ccc(F)cc4)cc3)n2)cc1 | -
Cc1cc(CN(Cc2ccsc2)Cc2ccco2)n(C)n1 | -
CCN(CC)C(=O)Cn1cc(C(=O)C(C)C)c2ccccc21 | -
CCOc1cc(CCC(=O)Nc2n[nH]c(CC)n2)on1 | -
O=C(COc1ccc(Cl)cc1)ON=C1C2CC3CC(C2)CC1C3 | -
COc1cc2c(cc1O)CC[C@@H]1[C@@H]2CC[C@]2(C)[C@@H](O)CC[C@@H]12 | -83!
O=C(Nc1ccc(F)cc1)Nc1nc(SCc2ccc(F)cc2)ns1 | -110.0
OCCn1ccnc1-c1cccc(-c2ccco2)c1 | -
Oc1cccc(Nc2ncnc3ccccc23)c1 | -
Cc1occc1C(=O)N1CCOCC2(CCN(c3ncccn3)C2)C1 (centres undefined) | -
O=C(COc1ccccn1)N1CC(=O)N(CCc2ccccc2)C(=O)C1 | -
CSc1ccc2c(c1)C(N1CCN(C)CC1)Cc1ccccc1S2 (centres undefined) | -77
SMILES | Tgondii IFNg
O=C(OCc1ccccc1)c1ccccc1 | -
Cc1ccc2c(c1C)-n1cccc1C1(CCN(C(=O)CC3CCCCC3)CC1)N2 | -
Cc1nc2ccccn2c1CC(=O)N1CCCC(c2ccc(Cc3cccc(F)c3)cn2)C1 (centres undefined) | -
Fc1ccc(NCc2c[nH]c3ccccc23)cc1 | -
CN1C(=O)c2cc(NC(=O)c3ccc(C(F)(F)F)cc3)ccc2OC[C@H]2O[C@H](CC(=O)NCc3ccc4c(c3)OCO4)CC[C@@H]21 | -75
CCc1ccccc1OCCN(C)C(=O)c1ccc(-n2cnnn2)cc1 | -
COc1cccc(NC(=O)Nc2ccc3c(c2)C(=O)N(C)C[C@@H](OC)[C@H](C)CN[C@@H](C)CO3)c1 | -
CC(C)C(=O)c1cc(-c2csc(-c3cnccn3)n2)n2ccccc12 | -
O=C(c1ccoc1)N1CCC2(CC1)OC(C(=O)N1CCCC1)Cn1ccnc12 (centres undefined) | -
CN1c2ccsc2-c2nc(SCc3ccc(Cl)cc3)ncc2S1(=O)=O | -85.0
COc1ccc(F)c(-c2cnc(-n3cnnc3)cc2C)c1 | -81
CCn1c(-c2cc(NC(=O)c3cncc(Br)c3)n[nH]2)cc2cc(OC)ccc21 | -
Cc1nc2ncc(-c3cc(NCc4ccccn4)nc4[nH]ccc34)cc2[nH]1 | -
O=C(NCCn1nnn(-c2cccs2)c1=O)c1cnccn1 | -
CCS(=O)(=O)N1CCC(C(=O)N2CCN(c3cccc(C(F)(F)F)c3)CC2)CC1 | -
COc1ccc(C(c2ccccc2)N2CCN(C(=O)C(C)n3ccnc3)CC2)cc1 (centres undefined) | -
COc1cccc(C(=O)NCCc2csc(-c3cccc(F)c3)n2)c1 | -
Cc1ccc(-c2nc(NC(=O)C(C)C)sc2C)cc1 | -
CCC(C)Nc1ncnc2cc(OC)c(OC)cc12 (centres undefined) | -
